Structures can show the parent of a compound that is named as a salt.

The test system of one assay is HCC1937. Put plainly: relative cell viability, compound + erastin, vs DMSO (fraction of DMSO control); higher = less growth inhibition. Conditions: 72 h.
A further assay concerns MDA-MB-231. The description is as above. The note with it: 72 h.
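Note: viability read by CCK-8 kit in 96-well plates, part of a combination screen pairing lipid-metabolism-targeting compounds with erastin.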

In the case of `N=C(N)NCCC(=O)O` [3-Guanidinopropionic Acid] + CCOc1ccccc1-n1c(C(C)N2CCN(C(=O)COc3ccc(Cl)cc3)CC2)nc2ccccc2c1=O [erastin], the relative cell viability was 0.714 with HCC1937 and 0.852 with MDA-MB-231.
In the same order, the values of `CCCc1c(-c2ccccc2)[nH]n(-c2ccccn2)c1=O` [APX-115 free base] + CCOc1ccccc1-n1c(C(C)N2CCN(C(=O)COc3ccc(Cl)cc3)CC2)nc2ccccc2c1=O [erastin] are 0.615 and 0.625.
In the same order, the values of `CCOc1cc(CC(=O)N[C@@H](CC(C)C)c2ccccc2N2CCCCC2)ccc1C(=O)O` [Repaglinide] + CCOc1ccccc1-n1c(C(C)N2CCN(C(=O)COc3ccc(Cl)cc3)CC2)nc2ccccc2c1=O [erastin] are 0.711 and 0.566.
In the same order, the values of `CC[C@H]1[C@@H](O)[C@@H]2[C@H](CC[C@]3(C)[C@@H]([C@H](C)CCC(=O)O)CC[C@@H]23)[C@@]2(C)CC[C@@H](O)C[C@@H]12` [Obeticholic Acid] + CCOc1ccccc1-n1c(C(C)N2CCN(C(=O)COc3ccc(Cl)cc3)CC2)nc2ccccc2c1=O [erastin] are 0.616 and 0.771.
As to `COc1c(/C=C/C(=O)c2ccc(O)cc2)ccc(O)c1CC=C(C)C` + CCOc1ccccc1-n1c(C(C)N2CCN(C(=O)COc3ccc(Cl)cc3)CC2)nc2ccccc2c1=O [erastin], the relative cell viability in the assay on HCC1937 stood at 0.58; with MDA-MB-231, 0.749.
The corresponding values for `CCCC[S+]([O-])c1sc2nc(-c3cccs3)cc(-c3ccccc3)c2c1N` (configuration not stated) + CCOc1ccccc1-n1c(C(C)N2CCN(C(=O)COc3ccc(Cl)cc3)CC2)nc2ccccc2c1=O [erastin] are 0.72 and 0.715.
The corresponding values for `Cn1c2cc([S+](C)[O-])sc2c2cnn(Cc3cccc(N)c3)c(=O)c21` (configuration not stated) + CCOc1ccccc1-n1c(C(C)N2CCN(C(=O)COc3ccc(Cl)cc3)CC2)nc2ccccc2c1=O [erastin] are 0.61 and 0.745.
The corresponding values for `O=C(O)/C=C/c1ccc(O)c(O)c1` [Caffeic Acid] + CCOc1ccccc1-n1c(C(C)N2CCN(C(=O)COc3ccc(Cl)cc3)CC2)nc2ccccc2c1=O [erastin] are 0.777 and 0.979.
For `CCOC(=O)C(C)(C)Oc1ccc(Cl)cc1` [Clofibrate] + CCOc1ccccc1-n1c(C(C)N2CCN(C(=O)COc3ccc(Cl)cc3)CC2)nc2ccccc2c1=O [erastin], the relative cell viability was 0.801 in the assay on HCC1937 and 0.653 in the assay on MDA-MB-231.
Take `CN(C)C(=N)NC(=N)N` [Metformin hydrochloride] + CCOc1ccccc1-n1c(C(C)N2CCN(C(=O)COc3ccc(Cl)cc3)CC2)nc2ccccc2c1=O [erastin]: the relative cell viability came to 0.943 in the assay with HCC1937 and 1.03 with MDA-MB-231.
As to `O=C(O)Cn1nnc(-c2cc(N3CCC(Oc4cc(F)ccc4Br)CC3)no2)n1` + CCOc1ccccc1-n1c(C(C)N2CCN(C(=O)COc3ccc(Cl)cc3)CC2)nc2ccccc2c1=O [erastin], the relative cell viability in the assay on HCC1937 is 0.529; with MDA-MB-231, 0.679.
For `COc1ccc(-n2c(SCCCN3C(=O)c4cccc5cccc(c45)C3=O)nnc2-c2ccncc2)cc1` + CCOc1ccccc1-n1c(C(C)N2CCN(C(=O)COc3ccc(Cl)cc3)CC2)nc2ccccc2c1=O [erastin], the relative cell viability in the assay with HCC1937 was found to be 0.437; in the assay on MDA-MB-231 it was 0.658.
The corresponding values for `COc1ccc2[nH]cc(CCNC(C)=O)c2c1` [Melatonine] + CCOc1ccccc1-n1c(C(C)N2CCN(C(=O)COc3ccc(Cl)cc3)CC2)nc2ccccc2c1=O [erastin] are 0.585 and 0.693.
The corresponding values for `COc1cc(O)c2c(c1)O[C@H](c1ccc(O)cc1)CC2=O` [Sakuranetin] + CCOc1ccccc1-n1c(C(C)N2CCN(C(=O)COc3ccc(Cl)cc3)CC2)nc2ccccc2c1=O [erastin] are 0.648 and 0.527.
`CCNC1(C(N)=O)CCN(c2ncnc3c2nc(-c2ccccc2Cl)n3-c2ccc(Cl)cc2)CC1` [Otenabant] + CCOc1ccccc1-n1c(C(C)N2CCN(C(=O)COc3ccc(Cl)cc3)CC2)nc2ccccc2c1=O [erastin]: the relative cell viability in the assay with HCC1937 stood at 0.441; with MDA-MB-231 it was 0.459.
In the same order, the values of `CC(=O)Nc1nc(C)c(S(=O)(=O)Nc2ccc(C(O)(C(F)(F)F)C(F)(F)F)cc2)s1` + CCOc1ccccc1-n1c(C(C)N2CCN(C(=O)COc3ccc(Cl)cc3)CC2)nc2ccccc2c1=O [erastin] are 0.956 and 1.1.
In the same order, the values of `Cc1ccc(Oc2nc3cc(-c4ccc(-c5ccccc5)cc4)c(Cl)cc3[nH]2)cc1C(=O)O` + CCOc1ccccc1-n1c(C(C)N2CCN(C(=O)COc3ccc(Cl)cc3)CC2)nc2ccccc2c1=O [erastin] are 0.553 and 0.629.
The corresponding values for `CC(C)=CCC[C@](C)(O[C@@H]1O[C@H](CO)[C@@H](O)[C@H](O)[C@H]1O)[C@H]1CC[C@]2(C)[C@@H]1[C@H](O)C[C@@H]1[C@@]3(C)CC[C@H](O[C@@H]4O[C@H](CO)[C@@H](O)[C@H](O)[C@H]4O[C@@H]4O[C@H](CO)[C@@H](O)[C@H](O)[C@H]4O)C(C)(C)[C@@H]3CC[C@]12C` [Ginsenoside Rd] + CCOc1ccccc1-n1c(C(C)N2CCN(C(=O)COc3ccc(Cl)cc3)CC2)nc2ccccc2c1=O [erastin] are 0.355 and 0.317.
Turning to `Cc1c(C(=O)Nc2ccc(CO)cc2)nnn1Cc1ccc(Cl)c(Cl)c1` + CCOc1ccccc1-n1c(C(C)N2CCN(C(=O)COc3ccc(Cl)cc3)CC2)nc2ccccc2c1=O [erastin], the figures for the relative cell viability with HCC1937 and in the assay on MDA-MB-231 were 0.684 and 0.733, respectively.
For the molecule `Nc1ncnc2c1ncn2C1OC(COP(=O)(O)O)C(O)C1O` (configuration not stated) [Adenosine 5'-monophosphate monohydrate] + CCOc1ccccc1-n1c(C(C)N2CCN(C(=O)COc3ccc(Cl)cc3)CC2)nc2ccccc2c1=O [erastin], the relative cell viability in the assay on HCC1937 is 0.97; in the assay with MDA-MB-231 it was 1.07.
In the same order, the values of `C[C@H](CCC(=O)O)[C@H]1CC[C@H]2[C@@H]3CC[C@@H]4C[C@H](O)CC[C@]4(C)[C@H]3CC[C@]12C` [Lithocholic acid] + CCOc1ccccc1-n1c(C(C)N2CCN(C(=O)COc3ccc(Cl)cc3)CC2)nc2ccccc2c1=O [erastin] are 0.832 and 0.688.
In the case of `CCCCCCCCCc1ccc(B(O)O)cc1` [4-Nonylphenylboronic acid] + CCOc1ccccc1-n1c(C(C)N2CCN(C(=O)COc3ccc(Cl)cc3)CC2)nc2ccccc2c1=O [erastin], the relative cell viability stood at 0.9 in the assay on HCC1937 and 0.358 in the assay on MDA-MB-231.
In the same order, the values of `C=CCc1ccc(O)c(-c2cc(CC=C)ccc2O)c1` [Magnolol] + CCOc1ccccc1-n1c(C(C)N2CCN(C(=O)COc3ccc(Cl)cc3)CC2)nc2ccccc2c1=O [erastin] are 0.99 and 1.02.
In the same order, the values of `CCc1ccc(CCOc2ccc(CC3SC(=O)NC3=O)cc2)nc1` (configuration not stated) [Pioglitazone] + CCOc1ccccc1-n1c(C(C)N2CCN(C(=O)COc3ccc(Cl)cc3)CC2)nc2ccccc2c1=O [erastin] are 0.803 and 0.551.
In the same order, the values of `CCCCCCCCCCCC1=C(O)C(=O)C=C(O)C1=O` [Embelin] + CCOc1ccccc1-n1c(C(C)N2CCN(C(=O)COc3ccc(Cl)cc3)CC2)nc2ccccc2c1=O [erastin] are 0.72 and 0.575.
For `O=C(Oc1ccc([N+](=O)[O-])cc1)N1CCN(Cc2cccc(Oc3ccccc3)c2)CC1` + CCOc1ccccc1-n1c(C(C)N2CCN(C(=O)COc3ccc(Cl)cc3)CC2)nc2ccccc2c1=O [erastin], the relative cell viability in the assay with HCC1937 turned out to be 0.199; in the assay on MDA-MB-231 it was 0.312.
The corresponding values for `COP(=O)(OC)OC(c1ccc(Cl)cc1)P(=O)(OC)OC` (configuration not stated) [Mifobate] + CCOc1ccccc1-n1c(C(C)N2CCN(C(=O)COc3ccc(Cl)cc3)CC2)nc2ccccc2c1=O [erastin] are 0.875 and 1.06.
The corresponding values for `O=C(Nc1ccncc1)c1cc([N+](=O)[O-])ccc1Cl` + CCOc1ccccc1-n1c(C(C)N2CCN(C(=O)COc3ccc(Cl)cc3)CC2)nc2ccccc2c1=O [erastin] are 0.47 and 0.726.
In the same order, the values of `CCCCCCCCCCCCC/C=C/[C@@H](O)[C@@H](N)CO` + CCOc1ccccc1-n1c(C(C)N2CCN(C(=O)COc3ccc(Cl)cc3)CC2)nc2ccccc2c1=O [erastin] are 0.248 and 0.363.
For `CC[C@H](C)C(=O)O[C@H]1C[C@@H](C)C=C2C=C[C@H](C)[C@H](CC[C@@H]3C[C@@H](O)CC(=O)O3)[C@H]21` [Lovastatin] + CCOc1ccccc1-n1c(C(C)N2CCN(C(=O)COc3ccc(Cl)cc3)CC2)nc2ccccc2c1=O [erastin], the relative cell viability with HCC1937 stood at 0.804; in the assay with MDA-MB-231, 0.569.
With `COc1ccc2c(c1)c(CC(=O)O)c(C)n2C(=O)c1ccc(Cl)cc1` [Indometacin] + CCOc1ccccc1-n1c(C(C)N2CCN(C(=O)COc3ccc(Cl)cc3)CC2)nc2ccccc2c1=O [erastin], the relative cell viability came to 0.941 with HCC1937 and 0.639 with MDA-MB-231.
In the same order, the values of `CCC(=O)O[C@]1(C(=O)CCl)[C@@H](C)C[C@H]2[C@@H]3C[C@H](F)C4=CC(=O)C=C[C@]4(C)[C@@]3(F)[C@@H](O)C[C@@]21C` [Halobetasol Propionate] + CCOc1ccccc1-n1c(C(C)N2CCN(C(=O)COc3ccc(Cl)cc3)CC2)nc2ccccc2c1=O [erastin] are 0.708 and 0.973.
Regarding `O=C(Nc1ccccc1)c1cc([N+](=O)[O-])ccc1Cl` + CCOc1ccccc1-n1c(C(C)N2CCN(C(=O)COc3ccc(Cl)cc3)CC2)nc2ccccc2c1=O [erastin], the relative cell viability turned out to be 0.71 with HCC1937 and 0.706 in the assay on MDA-MB-231.
For the molecule `COc1ccc(N(C(=O)Nc2c(C)cccc2C)c2cc(Nc3ccc(N4CCN(C)CC4)cc3)ncn2)c(OC)c1` + CCOc1ccccc1-n1c(C(C)N2CCN(C(=O)COc3ccc(Cl)cc3)CC2)nc2ccccc2c1=O [erastin], the relative cell viability in the assay with HCC1937 is 0.553; in the assay with MDA-MB-231, 0.852.
The corresponding values for `CCOP(=O)(OCC)C(=Cc1cc(C(C)(C)C)c(O)c(C(C)(C)C)c1)P(=O)(OCC)OCC` + CCOc1ccccc1-n1c(C(C)N2CCN(C(=O)COc3ccc(Cl)cc3)CC2)nc2ccccc2c1=O [erastin] are 0.534 and 0.648.
`C[C@@]12C[C@@H](c3ccoc3)OC(=O)[C@@H]1CC[C@]1(C)[C@H]2[C@@H]2C=C[C@@]1(O)C(=O)O2` [Columbin] + CCOc1ccccc1-n1c(C(C)N2CCN(C(=O)COc3ccc(Cl)cc3)CC2)nc2ccccc2c1=O [erastin]: the values for the relative cell viability in the assay on HCC1937 and with MDA-MB-231 were 0.607 and 0.688, respectively.

Values taken from the supplement of paper PMC9492666.
